Screening data (PubChem)
ELG1 DNA repair: qHTS screen for small molecules that inhibit ELG1-dependent DNA repair in human embryonic kidney (HEK293T) cells expressing luciferase-tagged ELG1 | HEK293T ELG1-luciferase reporter, luminescence, 16 h; DNA damage induced by 5-fluorouridine | Potency, µM (titrated, usually from 46.1 µM), usual class: inhibitors | 2.3% of 330,000 active; note: nearly all actives have a fitted effect of over 55% in size
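Cells (2,000 per well) received 5-fluorouridine plus test compound or DMSO and were incubated 16 hr at 37 °C, 5% CO2. Luciferase activity was read by luminescence 30 min after ONE-Glo addition; signal suppression marked inhibition of damage-induced ELG1 function.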
SMN2 splice up: qHTS Assay for Enhancers of SMN2 Splice Variant Expression; HEK293 SMN2-luciferase splicing reporter, luminescence, 30-36 h; Potency, µM (top dose mostly 46.1 µM), most hits filed as activators; 2.8% of 210,000 active; note: nearly all actives have a fitted effect of over 55% in size
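qHTS luciferase splicing reporter: luminescence rises when SMN2 exon 7 is included in transfected HEK293 cells. Compound exposure lasted 30-36 h at 37C, with 4.5 mM final sodium butyrate as control, followed by a ONE-Glo read.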
ELG1 genotox: qHTS screen for small molecules that induce genotoxicity in human embryonic kidney (HEK293T) cells expressing luciferase-tagged ELG1; HEK293T ELG1-luciferase reporter, luminescence, 16 h; 1.3% of 330,000 active; Potency, µM (titrated, usually from 46 µM), actives largely listed as activators; note: nearly all actives have a fitted effect of over 60% in size
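Cells (2,000/well) expressing the ELG1-luciferase fusion are dosed by pin tool and kept 16 hr at 37 °C, 5% CO2. Signal comes from ONE-Glo luciferase reagent after 30 min at room temperature.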
NPC1 prom act: qHTS Assay for NPC1 Promoter Activators; Potency, µM (series often up to 9.22 µM), hits mostly activators; 2.4% of 320,000 active; AID 485313, 2010; Huh7 NPC1 promoter luciferase reporter, 24 h; note: nearly all actives have a fitted effect of over 60% in size
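Cells: Huh7 expressing luciferase under the NPC1 promoter, 1500/well. Seeded 2 h, compound added, incubated 24 h at 37 °C. Luciferase reagent, 10 min ambient, then luminescence.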
Rab9 promoter act: qHTS Assay for Rab9 Promoter Activators | Huh7 Rab9 promoter-luciferase reporter, luminescence, 24 h | Potency, µM (series often up to 9.22 µM), usual class: activators | 2.8% of 320,000 active | AID 485297, 2010; note: nearly all actives have a fitted effect of over 60% in size
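Luminescence read-out: Huh7 cells stably expressing Rab9-luciferase, treated 24 h with compound at 37 °C, then lysed with luciferase reagent for 10 min at ambient before reading.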
FLuc counter: qHTS profiling assay for firefly luciferase inhibitor/activator using purifed enzyme and Km concentrations of substrates (counterscreen for miR-21 project); purified FLuc, Km substrates, luminescence inhibition; Luciferin 4-monooxygenase (Photinus pyralis), P08659; Potency, µM (titrated, usually from 57.5 µM), most hits filed as inhibitors; 6.9% of 360,000 active; note: nearly all actives have a fitted effect of over 55% in size
Target sequence (P08659 whole entry, looked up): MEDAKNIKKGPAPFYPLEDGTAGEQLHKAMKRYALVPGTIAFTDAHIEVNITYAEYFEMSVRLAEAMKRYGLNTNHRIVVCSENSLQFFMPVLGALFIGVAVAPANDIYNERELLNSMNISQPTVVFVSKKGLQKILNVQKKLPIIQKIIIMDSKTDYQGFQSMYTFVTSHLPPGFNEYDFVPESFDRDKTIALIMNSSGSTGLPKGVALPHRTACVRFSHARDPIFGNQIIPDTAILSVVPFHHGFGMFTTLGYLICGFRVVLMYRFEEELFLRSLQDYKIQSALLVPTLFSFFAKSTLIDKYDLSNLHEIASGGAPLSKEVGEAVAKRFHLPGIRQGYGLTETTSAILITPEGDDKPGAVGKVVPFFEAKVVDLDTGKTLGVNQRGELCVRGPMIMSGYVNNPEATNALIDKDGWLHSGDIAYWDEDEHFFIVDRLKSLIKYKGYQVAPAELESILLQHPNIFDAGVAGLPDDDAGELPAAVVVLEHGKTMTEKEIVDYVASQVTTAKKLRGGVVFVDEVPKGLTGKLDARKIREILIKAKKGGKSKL
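Purified P. pyralis luciferase (10nM final) with 10uM D-luciferin and 10uM ATP (Km levels) in 50mM Tris acetate pH 7.5, 10mM Mg acetate, 0.01% Tween-20, 0.05% BSA; qHTS 6-point titration, ~60 µM downward; luminescence read.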
A number is an active result; . = inactive; ? = inconclusive; / = no result given; [ ] = dose if it differs, or a comment. Only some compounds are listed: those with a hit (about 9.2% of all), similar ones and a draw of the others. Calls come from the whole dose curve; as a rule, active = well fitted curve in the direction sought with a large enough effect; inconclusive = small, poorly fitted or top-dose-only effect, or another doubt; inactive = no such curve, though single readings can be large; an effect the other way counts as inactive or inconclusive.

SMILES | ELG1 DNA repair | SMN2 splice up | ELG1 genotox | NPC1 prom act | Rab9 promoter act | FLuc counter
CC(/C=N/NC(=O)CSc1nnc(SCc2ccccc2)s1)=C\c1ccco1 | . | . | . | . | . | 21.3µM
CCOc1ccccc1OCCCC(=O)Nc1nc2ccccc2[nH]1 | ? | . | . | . | . | .
O=C(O)c1ccc(N2C(=O)CC(N3C(=O)/C(=C/c4ccc(Cl)cc4)SC3=S)C2=O)cc1 (configuration not stated) | . | / | . | . | . | 16.9µM
Cc1ccccc1OCC(O)CN1CCN(CCN2C(=O)c3cccc4cccc(c34)C2=O)CC1 (configuration not stated) | 23µM | . | . | . | . | .
COc1ccc(CCNc2oc(Cc3cccc4ccccc34)nc2C#N)cc1OC | 16µM | . | . | . | . | .
Cn1c(C(=O)NCc2ccccc2Cl)cc2sc(Cl)cc21 | / | 28µM | / | / | / | ?
Cc1ccc(S(=O)(=O)Nc2ccc3c(c2)OCCO3)cc1C | ? | / | . | . | . | 21.3µM
Cc1cccc(OCC(=O)N2CCN(C(=O)c3ccco3)CC2)c1 | . | . | . | . | . | .
O=C(CCC(=O)Nc1ccc(Cl)cc1Cl)N/N=C/c1ccc([N+](=O)[O-])o1 | ? | . | . | . | . | .
COc1ccc(NC(=O)CSc2nnc(-c3cccc(O)c3)o2)cc1 | ? | / | . | . | . | .
COc1ccc(NC(=O)CN2C(=O)C(=O)N(C3CCCC3)C2=O)c(OC)c1 | ? | / | . | / | / | /
CC(C)(C)C(=O)Nc1nc(-c2ccc3c(c2)OCO3)cs1 | ? | ? | 2.31µM | 3.55µM | 2.82µM | 7.57µM
Cc1ccc(C)c(-c2csc(NC(=O)C3=COCCO3)n2)c1 | ? | / | ? | . | . | ?
O=C(CNc1cccc(F)c1)N1CCc2ccccc2C1 | ? | / | ? | 3.2µM | 4.5µM | 13µM
COc1ccc(C(=O)Nn2c(C)nc3ccccc3c2=O)c(OC)c1 | . | / | . | . | . | .
COc1cccc(NC(=O)c2cccs2)c1 | ? | 13µM | 16µM | ? | ? | 17µM
N/C(=N\OC(=O)c1ccc(Cl)cc1)c1ccccn1 | ? | 7.1µM | ? | 0.56µM | 1.4µM | 0.076µM
O=C(Nc1ccccc1)C1=C(c2ccccc2)S(=O)(=O)CCS1(=O)=O | ? | . | . | . | . | .
COc1ccc(/C=N/N2CCN(c3ccc(Cl)cc3)CC2)cc1O | . | / | . | . | . | .
CC(CNC(=O)c1nnc(Cc2ccc(F)cc2)o1)c1ccccc1 (configuration not stated) | / | / | / | / | / | .
CCOC(=O)CCCCCC(=O)Nc1ccc2c(c1)CC(=O)N([C@@H](C)CO)C[C@@H](C)[C@@H](CN(C)C(=O)Nc1ccc(C(F)(F)F)cc1)O2 | . | / | . | / | / | /
Fc1ccc(NCc2cn3ccccc3n2)cc1 | ? | ? | . | 3.16µM | 3.98µM | 15.1µM
O=C(C1CCN(S(=O)(=O)c2cccc3nsnc23)CC1)N1CCc2ccccc21 | ? | . | . | . | . | .
Cc1ccsc1CCNC(=O)C1CCC(=O)N(CCc2cccc(F)c2)C1 (configuration not stated) | ? | / | ? | 2.8µM | 2.5µM | 21µM
Cc1ccccc1Cn1nnc2c(=O)[nH]c(C3CCN(C(=O)c4ccccc4Cl)CC3)nc21 | / | . | / | / | / | .
SMILES | ELG1 DNA repair | SMN2 splice up | ELG1 genotox | NPC1 prom act | Rab9 promoter act | FLuc counter
COc1ccc(C(=O)Nc2ccc(-c3ccc(C)o3)cc2)cc1S(=O)(=O)N1CCOCC1 | 15µM | / | . | . | . | ?
Clc1ccc(-c2nnc(-c3ccccc3Cl)o2)cc1 | ? | / | ? | 0.63µM | 0.45µM | 1.2µM
Cc1cc(/C=N/Nc2ccc([N+](=O)[O-])cn2)c(C)n1-c1ccccc1 | ? | ? | ? | ? | 3.5µM | ?
CC1CCCCN1C(=O)COC(=O)C1CCN(S(=O)(=O)c2ccc3c(c2)OCCO3)CC1 (configuration not stated) | . | / | . | . | . | .
CNC[C@@H](SC)c1ccc(O)c(O)c1 | / | .[9.22 µM] | / | / | / | /
CC(=O)OCC(=O)Nc1ccc(N=Nc2ccccc2)cc1 | ? | 6.31µM | 23.1µM | 2.82µM | 2.82µM | 12µM
COc1ccc(-c2csc(NC(=O)C3CC(=O)N(Cc4ccccc4)C3)n2)cc1OC (configuration not stated) | 12µM | / | . | . | . | .
CS(=O)(=O)N1CCC2(CC1)CN(C(c1ccccc1)c1ccccc1)C2 | / | . | / | / | / | /
CC(C)c1nnc(NC(=O)c2cccc(NC(=O)C(F)(F)F)c2)s1 | ? | 14µM | ? | 3.5µM | 1.3µM | 21µM
Cn1c(Cc2nc(-c3cnccn3)no2)nnc1SCC(=O)Nc1ccccc1 | . | / | . | . | . | .
Cc1ccc(N=Nc2c(C)[nH][nH]c2=O)c(C)c1 | . | . | ? | . | . | 7.57µM
Cc1nc(-c2ccc(NC(=O)CC(C)C)cc2)cs1 | ? | 11.2µM | ? | 2.82µM | 3.16µM | 7.57µM
O=[N+]([O-])c1ccc(N2CCN(c3nc(-c4ccc(Cl)cc4)cs3)CC2)cc1 | ? | . | . | . | . | .
Cc1ccc(OCCSc2ncnc3nc[nH]c23)cc1 | ? | . | 9.2µM | ? | 2.5µM | 13µM
CC(C)(C)c1nnc(NC(=O)c2cccs2)s1 | ? | / | ? | 2.82µM | 2.82µM | 10.7µM
N#Cc1c(N)nc(N2CCCC2)c(C#N)c1-c1ccc(Cl)cc1 | ? | . | . | . | . | .
CCn1nc(NC(=O)c2ccccn2)c2cc3cc(C)ccc3nc21 | ? | . | . | . | . | 9.5µM
CCN(CC)S(=O)(=O)c1ccc(N2CCOCC2)c(NC(=O)c2c3c(nc4ccccc24)CCC3)c1 | 13µM | .[1.84 µM] | . | . | . | .
Cc1ccc(CN(Cc2ccco2)C(=O)COc2ccc(Cl)cc2)o1 | / | . | / | / | / | .
C[n+]1cccc(/C=C\c2ccc3cccc(O)c3n2)c1 | / | .[9.22 µM] | / | / | / | /
Brc1ccc(Sc2cnc3ccccc3n2)cc1 | / | . | / | / | / | ?
CCCN(CCC)CCCNC(=O)c1nn(-c2cccc(OC)c2)c(=O)c2ccccc12 | . | / | . | . | . | .
COc1cc(/C=C2/N=C(c3ccccc3F)OC2=O)cc(Cl)c1OS(C)(=O)=O | . | . | . | . | . | 8.5µM
Cc1ccc(NC(=O)N2CCN(C(=O)c3ccco3)CC2)cc1Cl | . | / | . | . | . | .
CC(C)CNC(=O)c1cc(-c2ccc(Cl)c(Cl)c2)on1 | ? | . | . | ? | 4.5µM | .
COc1ccc(NC(=O)c2cccc3ccccc23)cc1 | . | / | . | . | . | ?
Cn1cc(C(=O)N/N=C/c2ccc(Br)c([N+](=O)[O-])c2)c2ccccc21 | ? | / | ? | . | . | .
O=S(=O)(NCc1nnc2ccccn12)c1ccc(F)cc1 | . | / | . | . | . | .
